Where a name gives a salt, the structure may show the parent alone. About 180 (8.6%) of roughly 2,100 compounds showed an effect of 50% or more. The sample holds strong results, similar compounds and a random draw of the others, so the mix is not that of the screen.

This assay concerns MOLM1 and UCSD/AML1 (averaged). The assay can be described thus: cell viability relative to DMSO control (POC); higher = less growth inhibition. The note with it: 1 µM; 72 h. The procedure: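 Primary viability screen in the 3q26 EVI1-high AML cell lines MOLM1 and UCSD/AML1 (1.5e3 cells/well, 384-well), compounds at 1 uM for 72 h. ATP CellTiter-Glo read-out given as percent of viable cells over DMSO control (POC), averaged over duplicates. DMSO was the negative control and 5 uM etoposide the positive control. This mapping covers the MicroSource Spectrum and Selleck anticancer libraries (drug names).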
In the case of `Nc1c2ccccc2nc2ccccc12`, the cell viability – broadly, a read-out of living cells in per cent, often relative to untreated cells – worked out at 65%. Consider `CC(C)Cn1cnc2c(N)nc3ccccc3c21` [Imiquimod], for which the cell viability was found to be 47.9%. As to `CCCCCCCCCc1ccc(OCCOCCOCCOCCOCCOCCOCCOCCOCCO)cc1`, the cell viability was 37.9%. For the compound `CCCCCCCCc1ccc(CCC(N)(CO)CO)cc1` [Fingolimod (FTY720)], the cell viability turned out to be 76.7%. In the case of `CCCCOc1ccc(CC(=O)NO)cc1`, the cell viability was 115%. As to `COc1ccc2c(c1)OC1(O)COc3cc(OC)c(OC)cc3C1=C2` (configuration not stated), the cell viability was determined as 102%. To `CC1=CCc2c(cc3oc(C)cc(=O)c3c2O)OC1` belongs 90.4%; to `CCC(=O)O[C@H]1CC[C@H]2[C@@H]3CCc4cc(O)ccc4[C@H]3CC[C@]12C`, 95.4%. The figure for `COc1cc(NS(C)(=O)=O)ccc1Nc1c2ccccc2nc2ccccc12` is 12.8%; for `CS(=O)(=O)Nc1ccc([N+](=O)[O-])cc1Oc1ccccc1` it is 96.7%; for `CC(=O)Oc1cc(C)c2c(c1C=O)Oc1c(c(C)c(OC(C)=O)c3c1C(OC(C)=O)OC3=O)OC2=O` (configuration not stated) it is 106%. The figure for `CC1(C)C[C@@H]2C(=O)CC[C@H]3O[C@]3(C)CC[C@H]21` is 104%. On to `CC(=O)O[C@@H]1C=C[C@]2(C)C(C[C@@H](OC(C)=O)[C@]3(C)C4=CC(=O)O[C@H](c5ccoc5)[C@@]4(C)CCC23)C1(C)C` (some centres not stated), for which the cell viability came to 94.4%. The figure for `COc1ccc(-c2cc(=O)c3c(OC(C)=O)cc(OC(C)=O)cc3o2)cc1` is 96.9%. As for `Oc1ccc([C@H]2Oc3cc(O)cc(O)c3C[C@H]2O)cc1`, the cell viability was 102%. With `CCCCCCc1ccc(O)cc1O.Nc1c2ccccc2nc2ccccc12`, the cell viability came out at 46.4%. The figure for `CCCCCCc1ccc(O)cc1O` is 98.6%.

Regarding `Nc1c2c(nc3ccccc13)CCCC2`, the cell viability came to 105%. `CC(=O)O[C@@H]1CC(=O)[C@@]2(C)C(CC(=O)[C@]3(C)C2CC[C@@]2(C)[C@H](c4ccoc4)OC(=O)C4OC423)C1(C)C` (some centres not stated): the cell viability was determined as 100%. For `O=c1oc2ccccc2c(O)c1Cc1c(O)c2ccccc2oc1=O`, the cell viability was 98.1%. For the compound `O=C(O)/C=C/c1ccccc1`, the cell viability turned out to be 105%.

`O=C(/C=C/c1cccc(S(=O)(=O)Nc2ccccc2)c1)NO` [Belinostat (PXD101)]: the cell viability was 1.86%. To `O=C(O)/C=C/C=C/c1ccccc1` belongs 121%; to `COc1ccc2c(c1)OCc1c-2oc2cc(OC)ccc12`, 99%; to `O=C(Nc1ccc(OC(F)(F)F)cc1)c1sccc1NCc1ccnc2ccccc12`, 64.7%. To `COc1ccc2c(c1)O[C@@H]1COc3cc(OC)c(OC)cc3[C@@H]1C2=O` belongs 102%. With `C=C(C)[C@@H]1CC=C(CO)CC1`, the cell viability came out at 88.1%. The figure for `Cc1cc(=O)oc2cc(O)c(O)cc12` is 98.5%; for `Nc1ncnc2c1ncn2[C@@H]1O[C@H](CO)[C@@H](O)[C@H]1O` it is 105%; for `Nc1ncnc2c1ncn2[C@@H]1O[C@H](CO)[C@@H](O)[C@@H]1O` it is 93.9%. Consider `OC[C@H]1O[C@@H](n2cnc3c(NCc4ccco4)ncnc32)[C@H](O)[C@@H]1O`, for which the cell viability was determined as 5.88%. The figure for `CC(C)CCCC(C)C1CCC2C3=CCC4CC(O)CCC4(C)C3CCC21C` (configuration not stated) is 93%.

With `COC(=O)CC[C@@H](C)[C@H]1CC[C@H]2[C@@H]3CC[C@@H]4C[C@H](O)CC[C@]4(C)[C@H]3C[C@H](O)[C@]12C`, the cell viability came to 97.4%. In the case of `N=C(N)NCCCCNC(=N)N`, the cell viability came to 102%. To `COc1ccc(-c2coc3c(O)c(O)c(OC)cc3c2=O)cc1` belongs 111%; to `COc1c(O)cc2c(-c3ccccc3)cc(=O)oc2c1OC`, 92.8%; to `CCCSc1ccc2[nH]c(NC(=O)OC)nc2c1`, 12.4%. To `COC(=O)Nc1nc2cc(Sc3ccccc3)ccc2[nH]1` belongs 41.9%.

Take `COC(=O)[C@@H]1OC(=O)C2OC23[C@@]1(C)CCC1[C@]2(C)C(C[C@@H](O)[C@]13C)C(C)(C)[C@H](OC(C)=O)C[C@@H]2OC(C)=O` (some centres not stated): the cell viability came to 111%. Take `O=C(O)CCCN1C(=O)c2cccc3cccc(c23)C1=O`: the cell viability was determined as 103%. To `COc1cc2cc3c4cc(OC)c(OC)cc4cc[n+]3c(C)c2cc1OC` belongs 99.6%; to `C[C@H]1[C@H](C)CC[C@]2(C(=O)O)CC[C@]3(C)C(=CC[C@@H]4[C@@]5(C)C[C@@H](O)[C@H](O)[C@@](C)(CO)[C@@H]5[C@H](O)C[C@]43C)[C@H]12`, 86.8%; to `O=C(Nc1ccccc1-c1cn2c(CN3CCNCC3)csc2n1)c1cnc2ccccc2n1`, 95.6%. As to `COc1cc(OC)c2c(=O)c(-c3ccc4c(c3)OCO4)coc2c1`, the cell viability amounted to 127%.

As for `COC(=O)C[C@H]1C(C)(C)[C@@H](O)[C@@H]2CC3=C4CC(O)O[C@@H](c5ccoc5)[C@]4(C)CCC3[C@@]1(C)C2=O` (stereo partly drawn) [3,16-DIDEOXYMEXICANOLIDE-3beta-DIOL], the cell viability was 86.1%.

As to `C#Cc1cccc(Nc2ncnc3cc(OCCOC)c(OCCO)cc23)c1`, the cell viability turned out to be 65.1%. To `C#Cc1cccc(Nc2ncnc3cc(OC)c(OCCCCCCC(=O)NO)cc23)c1` belongs 22.2%; to `C#Cc1cccc(Nc2ncnc3cc(OCCOC)c(OCCO)cc23)c1` [OSI-420 (Desmethyl Erlotinib)], 42.9%. The figure for `COc1cc2c(N3CCN(C(=O)Nc4ccc(OC(C)C)cc4)CC3)ncnc2cc1OCCCN1CCCCC1` [Tandutinib (MLN518)] is 73.6%; for `COc1cc2ncnc(Nc3cccc(Br)c3)c2cc1OC` it is 61.8%.

`COc1ccc(-c2cc(=O)c3c(O)cc(OC)cc3o2)cc1`: the cell viability was 110%. The figure for `CC(=O)C12OC(C)(c3ccccc3)OC1CC1C3CCC4=CC(=O)CCC4(C)C3CCC12C` (configuration not stated) is 89.4%; for `CCC(C)C(=O)OC1[C@@H]2CC3=C4CC(=O)O[C@@H](c5ccoc5)[C@]4(C)CCC3[C@@](C)(C2=O)[C@@H](CC(=O)OC)C1(C)C` (some centres not stated) it is 99.4%. To `CC(C)CCC[C@@H](C)[C@H]1CC[C@H]2[C@@H]3C[C@@H](O)[C@@]4(O)C[C@@H](O)CC[C@]4(C)[C@H]3CC[C@]12C` [CHOLESTAN-3beta,5alpha,6beta-TRIOL] belongs 102%; to `CC(=O)O[C@H]1CC[C@]2(C)C(C[C@@H](OC(C)=O)[C@]3(C)C4=CC(=O)O[C@H](c5ccoc5)[C@@]4(C)CCC23)C1(C)C` (stereo partly drawn) [3-DEOXO-3beta-ACETOXYDEOXYDIHYDROGEDUNIN], 92.3%; to `CC(C)c1cc(-c2n[nH]c(=O)n2-c2ccc3c(ccn3C)c2)c(O)cc1O` [Ganetespib (STA-9090)], 2.49%. The figure for `CC(=O)O[C@H]1C[C@@H](O)C(C)(C)[C@@H]2C[C@@H](OC(C)=O)[C@]3(C)[C@H](CC[C@@]4(C)[C@@H](c5ccoc5)OC(=O)[C@H]5O[C@@]534)[C@@]12C` is 104%; for `O=c1cc(-c2ccccc2)oc2cc(O)c(O)cc12` it is 96.6%. Consider `COc1cc(Nc2ncc3c(n2)-c2ccc(Cl)cc2C(c2c(F)cccc2OC)=NC3)ccc1C(=O)O` [MLN8237 (Alisertib)], for which the cell viability came out at 49.6%. To `C=C1[C@H]2CC[C@@]3(C)[C@H](c4ccoc4)OC(=O)C[C@]13O[C@H]1C[C@H](O)C(C)(C)[C@H](CC(=O)OC)[C@]12C` [3-DEOXY-3beta-HYDROXYANGOLENSIC ACID METHYL ESTER] belongs 97.7%. On to `C[C@@H]1CC[C@@]2(OC1)O[C@H]1C[C@H]3[C@@H]4CC=C5C[C@@H](O)CC[C@]5(C)[C@H]4CC[C@]3(C)[C@H]1[C@@H]2C`, for which the cell viability came to 93.7%.

`O=c1cc(-c2ccc(O)cc2)oc2cc(O[C@@H]3O[C@H](CO)[C@@H](O)[C@H](O)[C@H]3O)cc(O)c12`: the cell viability was 104%. Turning to `O=C(O)c1cc2ccccc2[nH]1`, the cell viability worked out at 118%.

Take `O=C(O)CCC(=O)c1ccc(-c2ccccc2)cc1`: the cell viability came out at 93.4%. The figure for `O=C(O)CCc1nc(-c2ccccc2)c(-c2ccccc2)o1` is 45.5%; for `O=C(O)CCCc1ccccc1` it is 90.8%; for `C[C@]1(O)C[C@@H](c2nc(-c3ccc4ccc(-c5ccccc5)nc4c3)c3c(N)nccn32)C1` [OSI-906 (Linsitinib)] it is 100%.

For `O=C(Nc1cccc(Cl)c1)Nc1ncc(CCNc2ncnc3ccsc23)s1` [SNS-314 Mesylate], the cell viability is 60%.

For `CC1(C)[C@@H](O[C@H]2O[C@H](C(=O)O)[C@@H](O)[C@H](O)[C@H]2O[C@@H]2O[C@H](C(=O)O)[C@@H](O)[C@H](O)[C@H]2O)CC[C@]2(C)[C@H]3C(=O)C=C4[C@@H]5C[C@@](C)(C(=O)O)CC[C@]5(C)CC[C@@]4(C)[C@]3(C)CC[C@@H]12`, the cell viability worked out at 96.4%. The figure for `COc1cc(/C=C/C(=O)O)cc(OC)c1OC` is 118%. The figure for `COc1cc([C@@H]2c3cc4c(cc3[C@@H](O[C@@H]3O[C@@H]5CO[C@@H](C)O[C@H]5[C@H](O)[C@H]3O)[C@H]3COC(=O)[C@H]23)OCO4)cc(OC)c1O` is 59.4%; for `COc1cc([C@@H]2c3cc4c(cc3[C@@H](O[C@@H]3O[C@@H]5CO[C@@H](c6cccs6)O[C@H]5[C@H](O)[C@H]3O)[C@H]3COC(=O)[C@H]23)OCO4)cc(OC)c1O` it is 27.5%; for `COc1cc([C@@H]2c3cc4c(cc3[C@@H](O[C@@H]3O[C@@H]5CO[C@@H](c6cccs6)O[C@H]5[C@H](O)[C@H]3O)[C@H]3COC(=O)[C@H]23)OCO4)cc(OC)c1O` [Teniposide (Vumon)] it is 12.4%. With `C[C@@H]1CC[C@@]2(OC1)O[C@H]1C[C@H]3[C@@H]4CC[C@H]5C[C@@H](O)CC[C@]5(C)[C@H]4CC[C@]3(C)[C@H]1[C@@H]2C`, the cell viability worked out at 97.1%.

In the case of `CCC[C@H](NC(=O)/C(C#N)=C/c1cccc(Br)n1)c1ccccc1`, the cell viability came out at 57.8%. Turning to `COc1ccc(C=CC(=O)O)cc1OC`, the cell viability came to 106%. Take `CC(=O)c1c(O)cc(O)cc1O`: the cell viability stood at 106%. The figure for `O=C(NC1CCCCC1)NC1CCCCC1` is 120%.

For the compound `O=C(O)C(=O)O.[NH-]C1CCCCC1[NH-].[Pt+2]` (configuration not stated) [Oxaliplatin (Eloxatin)], the cell viability amounted to 41.3%. The figure for `CC(C)=CCOc1cc2oc(=O)ccc2cc1O` is 98%. Regarding `O=c1cc(-c2cc(O)c(O)c(O)c2)oc2cc(O)cc(O)c12`, the cell viability is 106%. To `COC(=O)C[C@H]1C2(C)CC34OC5(C)O[C@@]6([C@H](OC(C)=O)C(OC(C)=O)[C@]7(C)C(/C(=C(/O)C(C)C)C(=O)O[C@H]7c7ccoc7)[C@@]6(O5)[C@H](OC(C)=O)[C@@]3(O)C2OC(=O)C(C)C)[C@]14C` (some centres not stated) belongs 102%.
